Source: PubChem (National Center for Advancing Translational Sciences (NCATS))
An excerpt weighted towards active compounds, which were near 17% of everything screened.
TGFb inhibitor = qHTS for Inhibitors of TGF-b; HepG2 CAGA-GFP TGF-b/SMAD3 reporter, GFP fluorescence, 18 h; TGF-beta stimulated, 500 pg/mL final; Potency, µM (doses to about 46.1 µM), most hits filed as inhibitors; hit rate 1.2% among 410,000; AID 588855, 2011; note: nearly all actives have a fitted effect of over 65% in size
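HEPG2 CAGA-GFP cells (1000/well, DMEM with 1% FBS) were pre-incubated 2 h at 37 degrees C, given compound by pin tool, then stimulated with TGF-beta at 500 pg/mL final for 18 h before per-cell GFP fluorescence imaging.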
TDP1 cell noCPT = qHTS for Inhibitors of human tyrosyl-DNA phosphodiesterase 1 (TDP1): qHTS in cells in absence of CPT; Potency, µM (top dose mostly 46.2 µM), hits mostly inhibitors; AID 686978, 2013; hit rate 15% among 420,000; DT40 Tdp1-/- hTDP1 cells, no CPT, ATP luminescence, 48 h; note: nearly all actives have a fitted effect of over 55% in size
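No-CPT arm: Tdp1-/-;hTDP1 DT40 cells (400/well) plus compounds, incubated ≥48 hr at 37 °C. Readout CellTiter-Glo luminescence.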
HT1080 IDH1KD tx = qHTS for induction of synthetic lethality in tumor cells producing 2HG: qHTS for the HT-1080-IDH1KD cell line; HT-1080 IDH1 knockdown viability, ATP luminescence, 48 h; Potency, µM (series often up to 46.1 µM), usual class: cytotoxic; hit rate 2% among 360,000; AID 686971, 2013
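Cytotoxicity counter-line: IDH1KD HT-1080, 48 h, CellTiter-Glo. Curves classed by r2, magnitude and activity.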
DT40 TDP1 CPT = qHTS for Inhibitors of human tyrosyl-DNA phosphodiesterase 1 (TDP1): qHTS in cells in presence of CPT. hit rate 12% among 420,000. chicken DT40 Tdp1-/-;hTDP1 cells + 20 nM CPT, ATP luminescence, 48 h. Potency, µM (highest dose often 46.2 µM), usual class: inhibitors; note: nearly all actives have a fitted effect of over 55% in size
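Cell growth measured by CellTiter-Glo luminescence after a minimum 48 h, 37 C compound exposure with 20 nM CPT in Tdp1-knockout DT40 cells stably expressing hTDP1, seeded 400/well; qHTS titration format.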
HT1080-NT tox = qHTS for induction of synthetic lethality in tumor cells producing 2HG: qHTS for the HT-1080-NT fibrosarcoma cell line; HT-1080-NT fibrosarcoma viability, CellTiter-Glo ATP luminescence, 48 h; Potency, µM (doses to about 46.1 µM), hits mostly cytotoxic; hit rate 1.6% among 360,000;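 note: NT is the 2HG producing partner of a matched IDH1 knockdown line; nearly all actives have a fitted effect of over 55% in size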
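HT-1080-NT; 750 cells/well; 5% FBS RPMI; 48 h compound, 37 degrees C; CellTiter-Glo luminescence; curve fitting and curve-class assignment.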
HepG2 viability = qHTS for Inhibitors of TGF-b: Cytotox Counterscreen; HepG2 CAGA-GFP viability, ATP luminescence, 18 h; Potency, µM (doses to about 46.1 µM), most hits filed as cytotoxic; hit rate 0.76% among 410,000; AID 588856, 2011
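HepG2 CAGA-GFP cells (1000/well, DMEM with 1% FBS) received compound, then TGF-beta at 500 pg/mL final, and were incubated 18 hours at 37 degrees C. Viability was read by CellTiter-Glo luminescence. Media-only wells were set as complete cell-killing and DMSO as no toxicity.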
Of the large screens only hits and unclear results are named; the others gave an inactive call; ! = not active in a repeat. Calls come from the whole dose curve; as a rule, active = well fitted curve in the direction sought with a large enough effect; inconclusive = small, poorly fitted or top-dose-only effect, or another doubt; inactive = no such curve, though single readings can be large; an effect the other way counts as inactive or inconclusive.

O=C(NCC1CCCO1)c1ccc2c(c1)N(Cc1ccc(Cl)cc1)CCS2 (configuration not stated)	TDP1 cell noCPT 23µM, DT40 TDP1 CPT inconclusive
Clc1c(-c2ccccc2)nnn1-c1ccccc1	none
COc1ccc(CNc2ncnc3sccc23)cc1	TDP1 cell noCPT 4.1µM, HT1080 IDH1KD tx 23µM, DT40 TDP1 CPT 5.8µM, HT1080-NT tox inconclusive
CC[N+](CC)(CC#Cc1ccccc1)CC#Cc1ccccc1	TDP1 cell noCPT 2.06µM, DT40 TDP1 CPT 2.59µM, HT1080-NT tox inconclusive
Cc1[nH]c(-c2ccc(F)cc2)cc1C(=O)N1CCN(c2ccccc2)CC1	TGFb inhibitor inconclusive, TDP1 cell noCPT inconclusive, DT40 TDP1 CPT inconclusive
NS(=O)(=O)c1ccc(N/N=C/c2cn(-c3ccccc3)nc2-c2cccs2)cc1	TGFb inhibitor 10µM, TDP1 cell noCPT 2.9µM, HT1080 IDH1KD tx 21µM, DT40 TDP1 CPT 5.2µM, HT1080-NT tox 23µM, HepG2 viability 11µM
Cc1ccnc(NC(=O)c2ccc([N+](=O)[O-])o2)c1	TGFb inhibitor inconclusive, TDP1 cell noCPT inconclusive, DT40 TDP1 CPT 21µM, HT1080-NT tox inconclusive
CCOC(=O)C1CCCN(C(=O)c2ccc3c(c2)sc2nc(-c4ccc(C)cc4C)cn23)C1 (configuration not stated)	TDP1 cell noCPT 18µM, DT40 TDP1 CPT 16µM (no result: HT1080 IDH1KD tx, HT1080-NT tox)
CN(C)C(CNC(=O)c1ccc(NS(=O)(=O)c2ccc3[nH]c(=O)[nH]c3c2)cc1)c1ccccc1 (configuration not stated)	TGFb inhibitor inconclusive, TDP1 cell noCPT inconclusive
CCOC(=O)C1(CCCc2ccccc2)CCN(C(=O)c2n[nH]c(CC)c2C)CC1	TGFb inhibitor inconclusive, TDP1 cell noCPT 13µM, DT40 TDP1 CPT 23µM
O=C(C[n+]1cccc(Br)c1)c1ccccc1	none
O=C(NCc1ccco1)C1Cc2cc(Cl)ccc2O1 (configuration not stated)	none
Cc1ccccc1C(=O)Nc1cc2c(cc1N1CCOCC1)n(C)c(=O)n2C	TDP1 cell noCPT inconclusive, DT40 TDP1 CPT inconclusive (no result: HT1080 IDH1KD tx, HT1080-NT tox)
Cc1cc(C)c(-c2csc(NC(=O)/C=C/c3cccs3)n2)c(C)c1	TGFb inhibitor inconclusive, TDP1 cell noCPT 18.4µM, DT40 TDP1 CPT inconclusive
O=C(Nc1cc2c(cc1C(=O)c1ccccc1Br)OCCO2)c1ccccc1	none (no result: HT1080 IDH1KD tx, HT1080-NT tox)
CCN(CC)CCCCCCCCOC(=O)c1cc(OC)c(OC)c(OC)c1	TDP1 cell noCPT 22µM!, HT1080 IDH1KD tx inconclusive, DT40 TDP1 CPT inconclusive
COc1ccc(CNc2ncnc3c2cnn3-c2ccc(C)c(C)c2)cc1	none (no result: HT1080 IDH1KD tx, HT1080-NT tox)
